# Measured values: PubChem BioAssay (NCATS)
# Unmarked numbers belong to inactive results. Records with an inconclusive call do not appear. Entries that show only a call come without a potency. The source made the active and inactive calls. Unless noted, calls follow the shape of the dose curve; as a rule, active = well fitted curve in the direction sought with a large enough effect; inconclusive = small, poorly fitted or top-dose-only effect, or another doubt; inactive = no such curve, though single readings can be large; an effect the other way counts as inactive or inconclusive.
# Tests used:
# [1] = target: T1, Hexokinase-4 (Homo sapiens) + Glucokinase regulatory protein (Homo sapiens) (UniProt P35557+Q14397); test: qHTS assay for inhibitors of recombinant human GCK-GKRP interaction: Diaphorase-coupled assay (AID 743205)
# T1 sequence (P35557 whole entry, looked up): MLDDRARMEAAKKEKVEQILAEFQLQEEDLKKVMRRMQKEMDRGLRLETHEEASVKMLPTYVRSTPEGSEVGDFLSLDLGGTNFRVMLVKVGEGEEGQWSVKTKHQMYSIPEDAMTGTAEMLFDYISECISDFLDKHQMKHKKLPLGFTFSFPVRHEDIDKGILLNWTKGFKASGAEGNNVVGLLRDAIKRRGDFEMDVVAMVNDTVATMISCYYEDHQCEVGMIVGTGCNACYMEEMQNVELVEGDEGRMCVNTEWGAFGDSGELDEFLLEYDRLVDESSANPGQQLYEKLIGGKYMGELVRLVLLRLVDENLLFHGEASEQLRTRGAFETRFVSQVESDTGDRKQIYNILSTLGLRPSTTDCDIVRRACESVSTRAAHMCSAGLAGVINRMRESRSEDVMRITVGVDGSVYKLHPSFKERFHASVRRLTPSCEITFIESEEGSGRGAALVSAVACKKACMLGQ
# T1 sequence (Q14397 whole entry, looked up): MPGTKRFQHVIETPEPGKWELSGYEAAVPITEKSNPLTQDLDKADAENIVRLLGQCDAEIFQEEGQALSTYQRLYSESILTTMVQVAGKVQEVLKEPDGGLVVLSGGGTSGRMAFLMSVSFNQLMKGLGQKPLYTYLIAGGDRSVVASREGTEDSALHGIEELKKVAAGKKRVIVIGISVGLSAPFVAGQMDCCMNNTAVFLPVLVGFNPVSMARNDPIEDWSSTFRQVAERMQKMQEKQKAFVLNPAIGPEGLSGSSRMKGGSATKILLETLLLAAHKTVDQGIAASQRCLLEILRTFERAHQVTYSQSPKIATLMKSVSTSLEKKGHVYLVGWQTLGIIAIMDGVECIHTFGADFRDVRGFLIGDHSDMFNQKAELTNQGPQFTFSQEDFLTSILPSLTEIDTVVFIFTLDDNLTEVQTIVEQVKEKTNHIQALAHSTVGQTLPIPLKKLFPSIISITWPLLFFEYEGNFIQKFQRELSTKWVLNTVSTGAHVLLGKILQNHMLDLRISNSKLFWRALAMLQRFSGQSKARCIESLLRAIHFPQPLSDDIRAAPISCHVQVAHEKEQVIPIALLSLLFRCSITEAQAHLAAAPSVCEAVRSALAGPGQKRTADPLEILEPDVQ
# How it was run: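 Resorufin fluorescence (525/590 nm), read each minute over 30 min, reports GCK activity coupled via G6PDH and diaphorase. Reaction: 10 nM GST-GCK, 10 nM FLAG-GKRP, 5 mM glucose, 0.4 mM ATP, 0.15 mM NADP+, 0.1 mM resazurin.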
# [2] = target: T1, Hexokinase-4 (Homo sapiens) + Glucokinase regulatory protein (Homo sapiens); test: qHTS assay for inhibitors of recombinant human GCK-GKRP interaction: ADP-Glo assay (AID 743206)
# How it was run: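 Pin-transferred compounds meet a 15 nM GST-GCK/15 nM FLAG-GKRP/2 uM S6P mix (dispense concentrations). ATP is then added to 0.4 mM final with 5 mM glucose, and the reaction runs 60 min at room temperature. ADP is quantified luminescently.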
# [3] = target: T1, Hexokinase-4 (Homo sapiens) + Glucokinase regulatory protein (Homo sapiens); test: qHTS assay for inhibitors of recombinant human GCK-GKRP interaction: HTRF assay (AID 743207)
# How it was run: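 HTRF read-out (ex 320 nm; 615/665 nm emission) after 60 min RT equilibration of 5 nM GST-GCK, 5 nM FLAG-GKRP, 2 uM S6P, compound and anti-FLAG/anti-GST detection antibodies; signal normalized between DMSO wells with and without GCK.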
# [4] = qHTS Assay for Identifying Gametocytocidal Compounds (AID 743244); also: potency is read from the fitted curve at half-maximal effect;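 as to max response: actives lower the fluorescent signal which means gametocytes are killed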; settings: P. falciparum 3D7 stage III-V gametocytes, alamarBlue, 72 h; max response: active compounds read low
# How it was run: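 A resazurin-based viability read-out was applied to mature P. falciparum gametocytes: 72 h compound treatment, then 24 h dye incubation, with falling fluorescence signalling gametocytocidal effect.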
# [5] = qHTS assay for measurement of the activity of small molecule inhibitors on Zika virus induced Caspase-3 activity in human iPSC derived neural progenitor cells (hNPCs) (AID 1224857); also: nearly all actives have a fitted effect of over 65% in size
# How it was run: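 Quantitative HTS format: human iPSC neural progenitors, 1 h compound pretreatment, ZIKV 2 FFU/cell for 6 h at 37 C. Percent inhibition derived from luminescent caspase-3/7 signal between uninfected and infected controls.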
# [6] = qHTS assay for measurement of the activity of small molecule inhibitors on Zika virus induced Caspase-3 activity in human astrocytoma cells (AID 1224859)
# How it was run: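 Readout is luminescence from Caspase-Glo 3/7 added after a 6 h ZIKV infection (2 FFU/cell) of compound-pretreated (1 h) SNB-19 cells; data expressed as % inhibition versus uninfected and infected wells.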
# [7] = Natriuretic polypeptide receptor (hNpr1) antagonism - Pilot counterscreen GloSensor control cell line (AID 1347045; calls by dose curve; also: potency is read from the fitted curve at half-maximal effect)
# How it was run: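 Control counterscreen: luciferase cGMP-biosensor HEK293 cells (no Npr1) received compound for 30 min at room temperature after GloSensor substrate loading. Luminescence was measured before and 20 min after soluble guanylyl cyclase activation by 50 uM nitroprusside.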
# [8] = target: Atrial natriuretic peptide receptor 1 (Homo sapiens) (UniProt P16066); test: Natriuretic polypeptide receptor (hNpr1) antagonism - Pilot screen (AID 1347049; calls by dose curve;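 also: agonist-evoked cGMP luminescence read 20 min after hNppA addition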; also: potency is read from the fitted curve at half-maximal effect)
# Atrial natriuretic peptide receptor 1 (Homo sapiens), sequence (P16066 whole entry, looked up): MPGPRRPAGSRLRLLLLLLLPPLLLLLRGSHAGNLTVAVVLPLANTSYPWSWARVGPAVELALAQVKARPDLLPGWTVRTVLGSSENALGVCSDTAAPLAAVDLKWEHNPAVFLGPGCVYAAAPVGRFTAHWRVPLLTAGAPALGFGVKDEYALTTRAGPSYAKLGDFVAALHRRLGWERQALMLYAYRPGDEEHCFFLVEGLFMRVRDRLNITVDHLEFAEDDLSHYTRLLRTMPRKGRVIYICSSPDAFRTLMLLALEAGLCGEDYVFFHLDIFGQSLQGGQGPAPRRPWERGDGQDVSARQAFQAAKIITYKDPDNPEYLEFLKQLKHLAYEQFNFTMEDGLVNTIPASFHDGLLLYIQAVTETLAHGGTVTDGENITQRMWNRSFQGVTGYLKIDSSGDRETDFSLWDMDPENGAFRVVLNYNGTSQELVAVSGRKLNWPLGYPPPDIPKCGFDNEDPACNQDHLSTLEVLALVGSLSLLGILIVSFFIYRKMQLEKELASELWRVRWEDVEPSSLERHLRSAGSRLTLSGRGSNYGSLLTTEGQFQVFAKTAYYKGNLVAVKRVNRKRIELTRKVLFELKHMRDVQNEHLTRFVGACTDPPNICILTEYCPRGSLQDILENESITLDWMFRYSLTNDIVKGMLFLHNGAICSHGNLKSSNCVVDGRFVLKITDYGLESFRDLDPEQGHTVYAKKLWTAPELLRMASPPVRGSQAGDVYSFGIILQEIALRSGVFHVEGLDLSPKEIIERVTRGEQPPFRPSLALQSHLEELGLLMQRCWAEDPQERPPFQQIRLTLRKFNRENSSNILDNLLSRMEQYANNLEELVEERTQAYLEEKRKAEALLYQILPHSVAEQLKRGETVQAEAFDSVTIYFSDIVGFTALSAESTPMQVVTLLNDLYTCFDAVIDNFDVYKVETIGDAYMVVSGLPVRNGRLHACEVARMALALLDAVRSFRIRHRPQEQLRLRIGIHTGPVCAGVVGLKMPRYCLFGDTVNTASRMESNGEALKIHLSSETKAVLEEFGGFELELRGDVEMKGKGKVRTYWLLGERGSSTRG
# How it was run: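 cGMP-sensor HEK293/hNpr1 cells, 1500/well, plated overnight at 37C. 2% GloSensor reagent, 2 h RT. Compound (23 nL pin transfer) 30 min RT, baseline luminescence pre-read. 0.1 nM hNppA, 20 min RT, post-read.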
# [9] = target: Atrial natriuretic peptide receptor 2 (Homo sapiens) (UniProt P20594); test: Natriuretic polypeptide receptor (hNpr2) antagonism - Pilot subtype selectivity assay (AID 1347050; calls by dose curve; also: potency is read from the fitted curve at half-maximal effect)
# Atrial natriuretic peptide receptor 2 (Homo sapiens), sequence (P20594 whole entry, looked up): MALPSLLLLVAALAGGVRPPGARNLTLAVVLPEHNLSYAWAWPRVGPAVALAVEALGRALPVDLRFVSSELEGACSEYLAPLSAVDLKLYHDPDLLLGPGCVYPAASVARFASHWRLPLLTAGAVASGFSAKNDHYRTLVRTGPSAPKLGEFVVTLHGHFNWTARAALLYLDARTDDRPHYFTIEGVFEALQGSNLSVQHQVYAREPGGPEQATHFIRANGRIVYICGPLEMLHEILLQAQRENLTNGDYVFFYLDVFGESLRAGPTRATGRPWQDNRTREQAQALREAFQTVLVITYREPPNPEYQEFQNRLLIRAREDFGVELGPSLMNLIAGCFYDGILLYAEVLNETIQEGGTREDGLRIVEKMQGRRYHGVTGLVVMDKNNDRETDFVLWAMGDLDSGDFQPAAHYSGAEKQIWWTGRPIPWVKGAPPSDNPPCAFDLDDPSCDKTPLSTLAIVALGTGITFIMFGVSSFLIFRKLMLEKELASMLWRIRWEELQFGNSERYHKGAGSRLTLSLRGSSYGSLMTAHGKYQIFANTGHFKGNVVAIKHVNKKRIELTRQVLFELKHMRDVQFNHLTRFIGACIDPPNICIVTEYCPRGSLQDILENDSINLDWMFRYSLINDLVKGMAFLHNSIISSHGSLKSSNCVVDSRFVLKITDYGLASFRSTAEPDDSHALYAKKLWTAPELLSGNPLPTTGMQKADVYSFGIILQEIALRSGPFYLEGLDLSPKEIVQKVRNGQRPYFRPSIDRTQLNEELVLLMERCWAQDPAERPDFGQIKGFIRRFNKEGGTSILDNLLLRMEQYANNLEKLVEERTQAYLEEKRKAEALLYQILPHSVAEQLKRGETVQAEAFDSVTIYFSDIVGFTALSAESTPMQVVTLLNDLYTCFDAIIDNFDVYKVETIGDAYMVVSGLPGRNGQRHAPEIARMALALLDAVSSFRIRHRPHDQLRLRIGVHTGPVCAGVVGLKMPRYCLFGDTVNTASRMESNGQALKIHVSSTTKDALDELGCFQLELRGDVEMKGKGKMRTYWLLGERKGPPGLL
# How it was run: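 Luminescence from a genetically encoded cGMP luciferase biosensor in hNpr2-expressing HEK293 cells is read before and 20 min after adding 1 nM hNppC. Test compounds, in interplate 1:5 titrations, are added 30-50 min ahead of the agonist.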
SMILES,Potency [1],Potency [2],Potency [3],max response [4] [%],Potency [5],Potency [6],Potency [7],Potency [8],Potency [9],Potency [4]
O=C(O)C1CCCNC1 (configuration not stated),inactive,inactive,inactive,20.9,inactive,inactive,inactive,inactive,inactive,
CNCCNS(=O)(=O)c1cccc2cnccc12,inactive,inactive,inactive,18.9,inactive,inactive,inactive,inactive,inactive,
C#CC(N)CCC(=O)O (configuration not stated),inactive,inactive,inactive,8.18,inactive,inactive,inactive,inactive,inactive,
CC(C)(C)c1cc(/C=C(\C#N)C(N)=S)cc(C(C)(C)C)c1O,inactive,inactive,inactive,6.59,inactive,inactive,1.17 µM (active),3.38 µM (active),4.65 µM (active),
N=C(N)SCCN,inactive,inactive,inactive,-1.63,inactive,inactive,inactive,inactive,inactive,
CCCCCC(O)CCCC(=O)O (configuration not stated),inactive,inactive,inactive,-4.98,inactive,inactive,inactive,inactive,inactive,
CSC(N)=NCCC[C@H](N)C(=O)O,inactive,inactive,inactive,9.52,inactive,inactive,inactive,inactive,inactive,
c1ccc2c(c1)CC(N1CCN(c3cccc4c3OCCO4)CC1)C2,inactive,inactive,inactive,9.97,inactive,inactive,inactive,inactive,inactive,
N[C@H]1CONC1=O,inactive,inactive,inactive,7.19,inactive,inactive,inactive,inactive,inactive,
O=c1cc(-c2ccccc2F)[nH]c2cc3c(cc12)OCO3,inactive,inactive,inactive,15.8,inactive,inactive,inactive,inactive,inactive,
COc1ccccc1N1CCN(CCCCN2C(=O)c3ccccc3C2=O)CC1,inactive,inactive,inactive,10.1,inactive,inactive,inactive,inactive,inactive,
O=C(O)C1CN(CCCP(=O)(O)O)CCN1 (configuration not stated),inactive,inactive,inactive,-7.29,inactive,inactive,inactive,inactive,inactive,
NCCCCN,inactive,inactive,inactive,15.5,inactive,inactive,inactive,inactive,inactive,
CCn1c(=O)[nH]c2cc(Cl)c(Cl)cc21,inactive,inactive,inactive,24.6,inactive,inactive,inactive,inactive,inactive,
CCCCOc1cc(CC2CNC(=O)N2)ccc1OC (configuration not stated),inactive,inactive,inactive,22.4,inactive,inactive,inactive,inactive,inactive,
O=c1onc2n1-c1cc(Br)ccc1OC2,inactive,inactive,inactive,20.4,inactive,inactive,0.131 µM (active),inactive,inactive,
O=c1ccn([C@@H]2O[C@H](COP(=O)(O)OP(=O)(O)O)[C@@H](O)[C@H]2O)c(=O)[nH]1,inactive,inactive,inactive,17.2,inactive,inactive,inactive,inactive,inactive,
CCCCCCCCCC(=O)NC(CN1CCOCC1)[C@H](O)c1ccccc1 (some centres not stated),inactive,inactive,inactive,,inactive,inactive,inactive,inactive,inactive,3.55 µM (active)
N=C(N)c1ccc(OCCCCCOc2ccc(C(=N)N)cc2)cc1 (tested in a mixture with another compound),inactive,inactive,inactive,,inactive,inactive,inactive,inactive,inactive,0.562 µM (active)
CN1CCN(c2nc3cc(C(F)(F)F)ccc3n3cccc23)CC1,inactive,inactive,inactive,14.6,inactive,inactive,inactive,inactive,inactive,
COC(=O)C1=C(C)NC(C)=C([N+](=O)[O-])C1c1ccccc1C(F)(F)F (configuration not stated),inactive,inactive,inactive,19.5,inactive,inactive,inactive,inactive,inactive,
[N-]=[N+]=Nc1ccc(C(=O)CSC[C@H](NC(=O)CC[C@H](N)C(=O)O)C(=O)NCC(=O)O)cc1,inactive,inactive,inactive,27,inactive,inactive,inactive,inactive,inactive,
O=c1[nH]ccc2c(O)cccc12,inactive,inactive,inactive,22.6,inactive,inactive,inactive,inactive,inactive,
